Assay results: PubChem BioAssay (NCATS)
Several values for one entry are separate records, joined by “and”; a condition that tells them apart may be missing. Identical values can stand only once. Records with an inconclusive call do not appear. Activity calls are given as the source filed them. The call rests on the fitted dose curve; in most records, active means well fitted curve in the direction sought with a large enough effect; inconclusive means small, poorly fitted or top-dose-only effect, or another doubt; inactive means no such curve, though single readings can be large or run the other way.

assay: qHTS Assay for Identifying Gametocytocidal Compounds (AID 743244);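 on max response: actives lower the fluorescent signal which means gametocytes are killed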; conditions: P. falciparum 3D7 stage III-V gametocytes, alamarBlue, 72 h; max response: hits give low values
In short: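 Stage III-V P. falciparum 3D7 gametocytes, 20,000 per well, were exposed to compounds for 72 h at 37C, 5% CO2. AlamarBlue was then added for 24 h and viability was read as fluorescence at Ex 525/Em 598 nm.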
On the % scale 0 is the no-effect control and ±100 the full control effect; potency means the concentration at half of the fitted maximal effect.

**Q.** For CC(=O)O[C@H]1CC[C@H]2[C@@H]3CCC4=CC(=O)CCC4=C3C=C[C@]12C, which max response is on record?
**A.** 5.16% (inactive)

**Q.** With C[N+]1(C)CCCCC1COC(=O)C(O)(c1ccccc1)c1ccccc1 (stereo not given) as the compound, how does the max response read?
**A.** -10.4% (inactive)

**Q.** For CC[N+](C)(CC)CCOC(=O)C(O)(c1ccccc1)c1ccccc1, which max response is on record?
**A.** 11.5% (inactive)

**Q.** For CCCC(C)(COC(N)=O)COC(=O)NC1CC1 (stereo not given), which max response is on record?
**A.** 6.87% (inactive)

**Q.** With CC1(C)S[C@@H]2[C@H](N)C(=O)N2[C@H]1C(=O)O as the compound, how does the max response read?
**A.** -4.29% (inactive)

**Q.** Which max response does the source give for CCCCCCCCCC(=O)O[C@H]1CC[C@H]2[C@@H]3CCC4=CC(=O)CC[C@]4(C)[C@H]3CC[C@]12C here?
**A.** 4.27% (inactive)

**Q.** For COc1ccc2c3c1O[C@H]1[C@@H](O)C=C[C@H]4[C@@H](C2)NCC[C@@]341, which max response is on record?
**A.** -9% (inactive)

**Q.** With CCC1(c2ccccc2)C(=O)NC(=O)NC1=O as the compound, how does the max response read?
**A.** 6% (inactive)

**Q.** For c1ccc2sc(SNC3CCCCC3)nc2c1, which max response is on record?
**A.** 27.5% (inactive)

**Q.** With CC[C@H]1[C@@H]2C[C@H]3[C@@H]4N(C)c5ccccc5[C@]45C[C@@H](C2[C@H]5O)N3[C@@H]1O (stereo not given in full) as the compound, how does the max response read?
**A.** 7.56% (inactive)

**Q.** With CCOC(=O)/C=C(C)/C=C/C[C@@H](C)CCCC(C)C as the compound, how does the max response read?
**A.** 10.1% (inactive)

**Q.** With O=[N+]([O-])c1cc(I)c(O)c(I)c1 as the compound, how does the max response read?
**A.** 0.0812% (inactive)

**Q.** Which max response does the source give for O=C1CCCCC1CN1CCCCC1 (stereo not given) here?
**A.** -0.825% (inactive)

**Q.** Which max response does the source give for CC1CCC(C(C)C)C(OC(=O)c2ccccc2N)C1 (stereo not given) here?
**A.** 9.28% (inactive)

**Q.** For CC(=O)O[C@H]1CC[C@@]2(C)C(=CC[C@@H]3[C@@H]2CC[C@]2(C)C(=O)CC[C@@H]32)C1, which max response is on record?
**A.** 5.11% (inactive)

**Q.** With C[N+]1(C)[C@@H]2CC[C@H]1CC(OC(=O)c1c[nH]c3ccccc13)C2 (stereo not given in full) as the compound, how does the max response read?
**A.** 8.77% (inactive)

**Q.** With C[C@]12CC[C@H](O)C[C@H]1CC[C@@H]1[C@@H]2CC[C@]2(C)[C@@H](c3ccc(=O)oc3)C[C@H]3O[C@]132 as the compound, how does the max response read?
**A.** 10.6% (inactive)

**Q.** With CCN1C[C@]2(COC)[C@H](O)C[C@H](OC)[C@@]34[C@@H]5C[C@@]6(O)[C@H](OC(=O)c7ccccc7)[C@@H]5[C@@](OC(C)=O)([C@@H]([C@H](OC)[C@H]23)[C@@H]14)[C@@H](O)[C@@H]6OC as the compound, how does the max response read?
**A.** -5.96% (inactive)

**Q.** With CCN(CC)CCO[C@H]1CC[C@@]2(C)C(=CC[C@@H]3[C@@H]2CC[C@]2(C)C(=O)CC[C@@H]32)C1 as the compound, how does the max response read?
**A.** -4.56% (inactive)

**Q.** For CC(C)(O)[C@@H]1[C@H]2OC(=O)[C@@H]1[C@]1(O)C[C@H]3O[C@]34C(=O)O[C@H]2[C@]14C, which max response is on record?
**A.** -7.5% (inactive) and 15.4% (inactive)

**Q.** Which max response does the source give for NCC(O)c1cccc(O)c1 (stereo not given) here?
**A.** 13.2% (inactive)

**Q.** Which max response does the source give for CCC1(c2ccccc2)C(=O)NC(=O)N(C(=O)c2ccccc2)C1=O (stereo not given) here?
**A.** -4.65% (inactive)

**Q.** With Cc1ccccc1-n1c(C)nc2ccccc2c1=O as the compound, how does the max response read?
**A.** 5.64% (inactive) and -12.4% (inactive)

**Q.** For C[C@]12CC[C@H](OS(=O)(=O)O)CC1=CC[C@@H]1[C@@H]2CC[C@]2(C)C(=O)CC[C@@H]12, which max response is on record?
**A.** 33.6% (inactive)

**Q.** With C[C@]12CC[C@H]3[C@@H](CC[C@@]45O[C@@H]4C(O)=C(C#N)C[C@]35C)[C@@H]1CC[C@@H]2O as the compound, how does the max response read?
**A.** -8.72% (inactive)

**Q.** With C[C@@H](CO)NC(=O)[C@@H]1C=C2c3cccc4[nH]cc(c34)C[C@H]2N(C)C1 as the compound, how does the max response read?
**A.** -6.08% (inactive)

**Q.** With O=C1CN=C(c2ccccc2)c2cc(Cl)ccc2N1CC1CC1 as the compound, how does the max response read?
**A.** -0.952% (inactive)

**Q.** For C=CCC1(C(C)CCC)C(=O)N=C(S)NC1=O (stereo not given), which max response is on record?
**A.** -3.05% (inactive)

**Q.** For Oc1cccc[c]1[Hg][Cl], which Potency is on record?
**A.** 1.78 µM (active)

**Q.** With CN1CCCC(=C(c2cccs2)c2cccs2)C1 as the compound, how does the max response read?
**A.** -3.64% (inactive)

**Q.** For COc1ccc(OC)c([C@@H](O)[C@H](C)N)c1, which max response is on record?
**A.** 0.514% (inactive)

**Q.** For c1ccc(C2(N3CCCC3)CCCCC2)cc1, which max response is on record?
**A.** -1.69% (inactive)

**Q.** For CC(=O)OCC(=O)[C@H]1CC[C@H]2[C@@H]3CC[C@H]4C[C@H](O)CC[C@]4(C)[C@H]3C(=O)C[C@]12C, which max response is on record?
**A.** 11.4% (inactive)

**Q.** For O=C(CCl)c1ccc(Oc2ccc(C(=O)CCl)cc2)cc1, which max response is on record?
**A.** 0.618% (inactive)

**Q.** For CCC(=O)O[C@]1(c2ccccc2)CCN(C)C[C@H]1C, which max response is on record?
**A.** -3.07% (inactive)
